Pf growth 48h – Primary qHTS for delayed death inhibitors of the malarial parasite plastid, 48 hour incubation | P. falciparum luciferase growth in erythrocytes, 48 h | Potency, µM (doses to about 28.7 µM), actives largely listed as inhibitors | actives 5.9% (n = 310,000); active = well fitted inhibition curve with a large enough effect; inconclusive = small, poorly fitted or top-dose-only effect, or another doubt; inactive = no such curve, though single readings can be large or run the other way
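Read-out is firefly luciferase luminescence from an integrated reporter in P. falciparum, so falling signal marks reduced parasite growth. Infected erythrocytes were at 2% hematocrit and 0.1% parasitemia (final) in Albumax-supplemented RPMI 1640.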
SARS PLpro yeast – qHTS of Yeast-based Assay for SARS-CoV PLP; actives 0.19% (n = 330,000); S. cerevisiae expressing SARS-CoV PLpro, growth rescue; Potency, µM (highest dose often 32.9 µM), hits mostly activators; AID 485353, 2010; note: nearly all actives have a fitted effect of over 55% in size
Pf growth 96h – Primary qHTS for delayed death inhibitors of the malarial parasite plastid, 96 hour incubation | P. falciparum luciferase reporter growth, 96 h | Potency, µM (series often up to 28.7 µM), hits mostly inhibitors | actives 6.9% (n = 320,000); active = well fitted inhibition curve with a large enough effect; inconclusive = small, poorly fitted or top-dose-only effect, or another doubt; inactive = no such curve, though single readings can be large or run the other way
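Parasite growth measured via integrated firefly luciferase reporter in P. falciparum. Infected erythrocytes at 2% hematocrit, 0.05% parasitemia final were treated 96 hours at 37 C under 5% CO2, and luminescence was read.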
RE007 growth inh – qHTS Assay for Inhibitors of the HIV-1 protein Vpr. actives 0.21% (n = 360,000). Potency, µM (doses to about 92.2 µM), actives largely listed as inhibitors. AID 651644, 2012. S. pombe RE007 Vpr strain, BacTiter-Glo ATP luminescence, 24 h; active = well fitted falling curve with a large enough effect; inconclusive = small, poorly fitted or top-dose-only effect; inactive = no such curve, though single readings can be large or run the other way; note: nearly all actives have a fitted effect of over 50% in size
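Fission yeast strain RE007, carrying one chromosomally integrated HIV-1 vpr copy, was seeded at OD 0.01 in PMG+AL medium with 23 nL pinned compound. After 24 h at 30 °C and 99% humidity, viability was read by BacTiter-Glo luminescence.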
NS1 inh – qHTS Assay for Inhibitors of Influenza NS1 Protein Function; Potency, µM (highest dose often 46.1 µM); actives 0.4% (n = 270,000); AID 2326, 2010; note: actives are rising curves; nearly all actives have a fitted effect of over 50% in size
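A cell-based growth assay was used: compounds that relieve NS1-induced slow growth of budding yeast raise OD600. Assay medium was yeast nitrogen base with ammonium sulphate and -URA supplement, pH 6.0, with 2% galactose.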
A number is an active result; [ ] = another dose, or the depositor's remark. Sampled rows, rich in hits. Any-hit rate of the full collection: about 9.5%. Unless noted, calls come from the whole dose curve.

Screening Cc1ccc(S(=O)(=O)c2c(C)cc(C)[nH]c2=O)cc1 returned Pf growth 48h inactive, SARS PLpro yeast inactive, Pf growth 96h inactive, RE007 growth inh inactive and NS1 inh inactive.
COc1cccc(CC2(CO)CCCN(Cc3cn(C)c4ccccc34)C2)c1 (stereo not given) was read as Pf growth 48h inconclusive, SARS PLpro yeast inactive, Pf growth 96h inactive, RE007 growth inh inactive and NS1 inh inactive.
For O=C(C[n+]1cccc(CNC(=O)c2ccc(OC(F)F)cc2)c1)Nc1cccc(C(F)(F)F)c1 the results were Pf growth 48h 5.2µM, SARS PLpro yeast inactive, Pf growth 96h inconclusive, RE007 growth inh inactive and NS1 inh inactive.
`OC(c1ccc(F)cc1)c1ncc(-c2cccc3ccccc23)[nH]1` (stereo not given) gave RE007 growth inh inactive.
Screening O=C(Nc1ccc(S(=O)(=O)Nc2nccs2)cc1)c1c(F)c(F)c(F)c(F)c1F returned Pf growth 48h inactive, SARS PLpro yeast inactive, Pf growth 96h 3.7µM, RE007 growth inh inactive and NS1 inh inactive.
`O=C(NCc1nc2ccccc2[nH]1)C1=C[C@H](c2ccc3c(c2)OCO3)C[C@H](OCCCCO)O1` gave Pf growth 48h inconclusive, SARS PLpro yeast inactive, Pf growth 96h 4.15µM, RE007 growth inh inactive and NS1 inh inactive.
Screening S=c1[nH]nc(-c2ccc3ccccc3n2)n1-c1cc(Cl)cc(Cl)c1 returned Pf growth 48h inactive, SARS PLpro yeast inactive, Pf growth 96h 4.1µM, RE007 growth inh inactive and NS1 inh inactive.
CCC1=C(OC(=O)N(CC)CC)N2C(=O)OC(=NCC3CC3)[C@]2(Cc2ccccc2)[C@H]2C1=CC[C@H]1C(=O)N(C)C(=O)[C@H]12 was read as Pf growth 48h 10µM, SARS PLpro yeast inactive, Pf growth 96h 9.3µM, RE007 growth inh inactive and NS1 inh inactive.
`CCOC(=O)C1=C(C)N=c2s/c(=C\c3ccc(OCC(=O)O)cc3)c(=O)n2C1c1ccc(Cl)cc1` (stereo not given) gave Pf growth 48h 9.3µM, SARS PLpro yeast inactive, Pf growth 96h 1.5µM, RE007 growth inh inactive and NS1 inh inactive.
COc1ccc(CCNC(=O)CN(Cc2ccc(Cl)cc2)S(C)(=O)=O)cc1OC was read as Pf growth 48h inactive, SARS PLpro yeast inactive, Pf growth 96h 15µM, RE007 growth inh inactive and NS1 inh inactive.
`COc1ccc2nc(C)cc(N3CCN(c4ccccc4)CC3)c2c1` gave Pf growth 48h 13µM, SARS PLpro yeast inactive, Pf growth 96h 9.3µM, RE007 growth inh inactive and NS1 inh inactive.
`O=C(Cn1ccccc1=O)Nc1ccc(Cl)c(S(=O)(=O)N2CCCCC2)c1` gave Pf growth 48h inconclusive, SARS PLpro yeast inactive, Pf growth 96h inconclusive and RE007 growth inh inactive.
`COc1ccc(/C=N/n2cnnc2)cc1COc1ccccn1` gave Pf growth 48h inactive, SARS PLpro yeast inactive, Pf growth 96h 2.08µM, RE007 growth inh inactive and NS1 inh inactive.
For Cc1c(C)n2c(SCC(=O)N3CCN(c4ccccc4)CC3)nnc2[nH]c1=O the results were Pf growth 48h 3.3µM, Pf growth 96h inconclusive and RE007 growth inh inactive.
`COc1ccc(OC)c(NC(=O)c2cccc(S(=O)(=O)N(Cc3ccccc3)c3ccccc3OC)c2)c1` gave Pf growth 48h 15µM, SARS PLpro yeast inactive, Pf growth 96h 7.4µM, RE007 growth inh inactive and NS1 inh inactive.
`Cc1cc(NC(=O)CSc2nc3ccccc3c(=O)n2C(C)c2ccccc2)no1` (stereo not given) gave SARS PLpro yeast inactive, Pf growth 96h 11.7µM, RE007 growth inh inactive and NS1 inh inactive.
For Cc1[nH]c2ccccc2c1C(=O)C(=O)NC1CC(=O)N(c2ccc(F)cc2)C1 (stereo not given) the results were Pf growth 48h inactive, SARS PLpro yeast inactive, Pf growth 96h inactive and RE007 growth inh inactive.
Cc1ccc(S(=O)(=O)c2ccc([N+](=O)[O-])cn2)cc1 was read as Pf growth 48h inconclusive, SARS PLpro yeast inactive, Pf growth 96h inconclusive, RE007 growth inh inconclusive and NS1 inh inactive.
Screening CCOC(=O)c1cnc(SC)nc1Nc1cccc(F)c1 returned Pf growth 48h inactive, SARS PLpro yeast inactive, Pf growth 96h inactive, RE007 growth inh inactive and NS1 inh inactive.
COC(=O)c1ccc(OCC2c3cc(OC)c(OC)cc3CCN2C(C)=O)cc1 (stereo not given) was read as Pf growth 48h inconclusive, SARS PLpro yeast inactive, Pf growth 96h inconclusive and RE007 growth inh inactive.
Screening CCc1cccc(NS(=O)(=O)c2ccc(-n3cccn3)cc2)c1 returned Pf growth 48h inactive, SARS PLpro yeast inactive, Pf growth 96h 13µM, RE007 growth inh inactive and NS1 inh inactive.
Screening CCOc1ccc2nc(N3C(=O)/C(=C/c4ccc(Cl)cc4)NC3=S)sc2c1 returned Pf growth 48h inactive, SARS PLpro yeast inactive, Pf growth 96h inconclusive, RE007 growth inh inactive and NS1 inh inactive.
For COc1cc2c(cc1OC)C(c1cc3cc(C)ccc3[nH]c1=O)N(C(=O)c1ccco1)CC2 (stereo not given) the results were Pf growth 48h inconclusive, SARS PLpro yeast inactive, Pf growth 96h inactive, RE007 growth inh inactive and NS1 inh inactive.
`CCOC(=O)c1[nH]c2ccc(Br)cc2c1NC(=O)CCN1CCOCC1` gave Pf growth 48h inactive, SARS PLpro yeast inactive, Pf growth 96h inconclusive, RE007 growth inh inactive and NS1 inh inactive.
For CC(=O)Nc1ccc(N2CCN(Cc3ccccc3F)CC2)cc1 the results were Pf growth 48h inactive, SARS PLpro yeast inactive, RE007 growth inh inactive and NS1 inh inactive.
Screening CC1(NC(=O)CSc2nnc(-c3c[nH]c4ccccc34)n2C2CC2)CCS(=O)(=O)C1 (stereo not given) returned Pf growth 48h inactive, SARS PLpro yeast inactive[6.58 µM], Pf growth 96h inconclusive and RE007 growth inh inactive.
For CCCC(=O)N(C)c1nnc(-c2ccc(OC)cc2)s1 the results were Pf growth 48h inactive, SARS PLpro yeast inactive, Pf growth 96h 10µM and NS1 inh inactive.
`CN(CC(=O)NCCc1ccc(Cl)cc1)S(=O)(=O)c1ccc2c(c1)c(=O)n(C)c(=O)n2C` gave SARS PLpro yeast inactive, Pf growth 96h 13.1µM, RE007 growth inh inactive and NS1 inh inactive.
Screening CC(C)c1ccc(NC(=O)CN2C(=O)NC(C)(C3CC3)C2=O)cc1 (stereo not given) returned Pf growth 48h inactive, SARS PLpro yeast inactive, Pf growth 96h inactive and RE007 growth inh inactive.
Screening O=C(Nc1cccc(F)c1)N1CC=C(n2c(=O)[nH]c3ccccc32)CC1 returned Pf growth 48h 10µM, SARS PLpro yeast inactive, Pf growth 96h inactive, RE007 growth inh inactive and NS1 inh inactive.
`COc1ccc(N(C)S(=O)(=O)c2cccc(C(=O)NC3CCCC(C)C3C)c2)cc1` (stereo not given) gave Pf growth 48h inconclusive, SARS PLpro yeast inactive, Pf growth 96h inconclusive and RE007 growth inh inactive.
For O=S(=O)(c1cnc[nH]1)N1CCN(C(c2ccc(F)cc2)c2ccc(F)cc2)CC1 the results were Pf growth 48h inactive, SARS PLpro yeast inactive, Pf growth 96h inconclusive, RE007 growth inh inactive and NS1 inh inactive.
Screening CC(=O)NNc1cc(N2CCOCC2)nc(N2CCOCC2)n1 returned Pf growth 48h inactive, SARS PLpro yeast inactive, Pf growth 96h inconclusive, RE007 growth inh inactive and NS1 inh inactive.
For COC(=O)c1ccccc1NC(=O)CN1CCC(C(=O)c2ccc3c(c2)OCCO3)CC1 the results were Pf growth 48h inactive, SARS PLpro yeast inactive, Pf growth 96h 1.5µM, RE007 growth inh inactive and NS1 inh inactive.

Assay outcomes deposited in PubChem by National Center for Advancing Translational Sciences (NCATS).
